Bioassay records: PubChem, National Center for Advancing Translational Sciences (NCATS)
Hits are enriched below; roughly 17% of the tested compounds scored in any of these assays.
ATXN viability: reduces viability in counter-screen for ATXN expression inhibitors | AID 651635 | Potency, µM (top dose mostly 56.7 µM), usual class: cytotoxic | S2 cells (HEK-293 line with an ATXN2-luciferase reporter) viability, CellTiter-Fluor protease fluorescence, 24 h | actives 0.49% (n = 400,000); also: nearly all actives have a fitted effect of over 40% in size
ATXN2 expr inh: reduces ATXN2 reporter expression in HEK-293 cells; HEK-293 ATXN2-luciferase reporter, luminescence, 24 h; actives 0.72% (n = 360,000); Potency, µM (top dose mostly 57 µM), inactives show top-dose activity change, negative = inhibition, usual class: inhibitors; also: % is scaled to controls: 0 for no effect and ±100 for the full control effect; nearly all actives have a fitted effect of over 55% in size
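ATXN2-luciferase reporter cells (luciferase flanked by upstream and downstream ATXN2 gene portions) were treated 24 h at 37 °C with compounds at up to 57 uM. SteadyGlo luminescence gave expression; GF-AFC fluorescence gave viability.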
TGFb SMAD3 inh: inhibitors of TGF-b signaling | Potency, µM (top dose mostly 46.1 µM), without a hit: top-dose activity, negative = inhibition, hits mostly inhibitors | AID 588855 | HepG2 CAGA-GFP TGF-b/SMAD3 reporter, GFP fluorescence, 18 h; TGF-beta stimulated, 500 pg/mL final | actives 1.2% (n = 410,000); also: % is scaled to controls: 0 for no effect and ±100 for the full control effect; nearly all actives have a fitted effect of over 65% in size
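Read-out: total well GFP (ex488/em500-530) summed from mean per-cell fluorescence. Cells: HEPG2 CAGA-GFP, 1% FBS DMEM, 18 h at 37 degrees C with 500 pg/mL final TGF-beta. Unstimulated wells served as the full-inhibition control; stimulated DMSO wells = 0%.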
TDP1 cell CPT: growth inhibition of DT40 Tdp1-/-;hTDP1 cells with camptothecin (screen for TDP1 inhibitors); actives 12% (n = 420,000); chicken DT40 Tdp1-/-;hTDP1 cells + 20 nM CPT, ATP luminescence, 48 h; Potency, µM (series often up to 46.2 µM), for inactives: at the highest dose activity change, negative = growth inhibition, most hits filed as inhibitors; also: % is scaled to controls: 0 for no effect and ±100 for the full control effect; nearly all actives have a fitted effect of over 55% in size
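Cell growth measured by CellTiter-Glo luminescence after a minimum 48 h, 37 C compound exposure with 20 nM CPT in Tdp1-knockout DT40 cells stably expressing hTDP1, seeded 400/well; qHTS titration format.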
HepG2 tox: kills HepG2 cells in TGF-b inhibitor counter-screen; HepG2 CAGA-GFP viability, ATP luminescence, 18 h; Potency, µM (top dose mostly 46.1 µM), for the others: at the highest dose activity change, negative = cytotoxicity, actives largely listed as cytotoxic; actives 0.76% (n = 410,000)
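CellTiter-Glo luminescence gave cytotoxicity after 18 hours at 37 degrees C. The cells were HepG2 CAGA-GFP in 1% FBS DMEM, stimulated with 500 pg/mL TGF-beta after compound addition. %Activity was normalised to no-cell wells (complete cell-killing) and DMSO (no toxicity), and curves were fitted and classified.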
DT40 TDP1 no CPT: qHTS for Inhibitors of human tyrosyl-DNA phosphodiesterase 1 (TDP1): qHTS in cells in absence of CPT. actives 15% (n = 420,000). AID 686978, 2013. DT40 Tdp1-/- hTDP1 cells, no CPT, ATP luminescence, 48 h. Potency, µM (highest dose often 46.2 µM), without a hit: at the highest dose activity change, negative = growth inhibition, most hits filed as inhibitors; also: % is scaled to controls: 0 for no effect and ±100 for the full control effect; nearly all actives have a fitted effect of over 55% in size
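Readout: luminescence from CellTiter-Glo after 30 min in the dark at RT. Cells: DT40 Tdp1-/- with stable hTDP1, 400/well. Exposure: compounds alone, ≥48 hr, 37 °C.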
Numbers without * were called inactive; i = inactive; u = inconclusive; x = not tested or not shown; ! = not active in a repeat; [ ] = remark or other dose. Calls follow the shape of the dose curve; as a rule, active = well fitted curve in the direction sought with a large enough effect; inconclusive = small, poorly fitted or top-dose-only effect, or another doubt; inactive = no such curve, though single readings can be large; an effect the other way counts as inactive or inconclusive. Potency is read from the fitted curve at half-maximal effect.

SMILES	ATXN viability	ATXN2 expr inh	TGFb SMAD3 inh	TDP1 cell CPT	HepG2 tox	DT40 TDP1 no CPT
COC(=O)CSc1nc2sc3c(c2c(=O)n1-c1ccccc1)C(C)CCC3 (stereo not given)	i	-6.4%	-18.2%	-10.9%	0.5%	-6.2%
Cc1ccc(S(=O)(=O)N/N=C\c2ccc([N+](=O)[O-])o2)cc1C	i	-7.7%	-26.2%	18.4µM*	6.2%	u
COc1cccc(NC(=O)C(=O)NCCc2csc(-c3ccc(C(F)(F)F)cc3)n2)c1	x	x	-0.3%	u	1.7%	-27.5%
CC(C)c1cc(Cn2c3ccccc3c(=O)n2C(C)Cn2cc(-c3ccccc3)nn2)on1 (stereo not given)	x	x	x	10.7%	x	u
Cc1noc(C)c1COc1ccc(C(=O)NNC(=O)c2ccccc2F)cc1	i	-9.3%	3.1%	2.31µM*	-5.7%	1.46µM*
CCN(CC)C(=O)c1cccc(NC(=O)CCc2nc3sc4c(c3c(=O)[nH]2)CCCC4)c1	i	-20.5%	-28.8%	u	-11.9%	u
Cc1nc(NC(=O)c2ccc(F)cc2)sc1C(=O)Nc1ccc2c(c1)CCC2	i	5.9%	-2.1%	u	-25.9%	u
CC(=O)Nc1ccc(NC(C)=C(C#N)C#N)cc1	i	0.0%	1.8%	5.0%	-0.1%	5.9%
COc1ccc(-n2c(=O)c3ccccc3n(Cc3ccccc3F)c2=O)cc1OC	i	x	-28.6%	u	-0.1%	u
Nc1ncc(-c2ccc(F)cc2)nc1N1CCN(CCO)CC1	i	-5.6%	25.7%	-14.3%	-7.6%	-28.3%
O=C(Nc1ccc2[nH]c(=O)[nH]c2c1)c1ccc([N+](=O)[O-])o1	u	-6.3%	11.2µM*	u	-30.3%	-19.1%
O=C(Nc1nnc(C(F)(F)F)s1)c1ccc(Br)s1	i	u	u	13µM*	6.3%	14.6µM*
COc1ccc(CNC(=O)c2cc3ccccc3oc2=O)cc1	i	0.6%	-4.0%	-12.0%	-2.4%	9.5%
O=C(NCCSSCCNC(=O)c1ccccc1)c1ccccc1	i	4.4%	u	18.4µM*	-4.0%	16.4µM*
CN(C)c1cc(-c2cccc(C(F)(F)F)c2)oc(=O)c1Cl	i	-4.2%	-0.9%	-26.1%	-22.7%	u
O=C(Cc1cccc(C(F)(F)F)c1)Nc1ccc(S(=O)(=O)N2CCCC2)cc1	i	5.6%	-26.4%	u	-38.0%	u
COc1ccccc1C(=O)NC(=O)Nc1ccc(-c2cc(C(F)(F)F)nn2-c2ccccc2)cc1	i	-8.0%	30.3%	5.8µM*	4.0%	4.61µM*
CCC(Cc1ccccc1)NS(=O)(=O)c1c(C)nc2sccn2c1=O (stereo not given)	i	-23.3%	-1.9%	-9.1%	-13.5%	3.1%
O=C(Nc1nc(-c2ccc(-c3ccccc3)cc2)cs1)C1=COCCO1	u	u	u	-23.3%	-46.3%	u
O=C(CC12CC3CC(CC(Br)(C3)C1)C2)NCc1ccccc1	u	-16.6%	4.8%	-17.9%	-2.1%	-16.3%
CCOC(=O)C1=C(c2ccccc2)NC(SCC(=O)Nc2ccccc2C)=C(C#N)C1c1ccco1 (stereo not given)	i	-7.1%	-27.9%	-25.4%	-5.4%	u
COc1cc(OC)c(NS(=O)(=O)c2cc(C(=O)OC(C)C(=O)NC3CC3)c(Cl)cc2Cl)cc1Cl (stereo not given)	i	-0.2%	-0.6%	18.4µM*	7.8%	23.1µM*
Cc1ccc(-n2cnc3cc(C(=O)NC4CCCCCC4)ccc32)c(C)c1	u	-20.5%	u	u	-37.7%	16.4µM*
CCCOc1cc(C)c(Cl)cc1S(=O)(=O)N(CC)CC	i	-11.8%	2.6%	18.4µM*	-19.0%	u
CCC(C)C(=O)Nc1ccc([N+](=O)[O-])cc1OC (stereo not given)	i	-7.3%	1.6%	-4.3%	0.0%	-1.2%
SMILES	ATXN viability	ATXN2 expr inh	TGFb SMAD3 inh	TDP1 cell CPT	HepG2 tox	DT40 TDP1 no CPT
Cc1cc(C)cc(OCC(=O)Nc2ccc3c4c(cccc24)CC3)c1	i	-14.3%	-3.9%	u	5.3%	u
C[C@H](NC(=O)C1CCC(CNC(=O)[C@@H]2CCCN2C(=O)OC(C)(C)C)CC1)C(=O)O (stereo not given in full)	u	-9.3%	1.2%	5.5%	2.5%	13.5%
Cc1cc(C)cc(NC(=O)C2CCCN(c3nnc(C)c4c(C)n(-c5ccccc5)nc34)C2)c1 (stereo not given)	u	u	-8.2%	23.1µM*	-16.3%	14.6µM*
Cc1cc(C)nc(Nc2ccc(O)cc2)n1	i	17.4%	0.0%	-19.4%	0.2%	21.0%
CCOc1cccc(C(=O)Nc2c(C(=O)c3ccc(OC)cc3)oc3ccccc23)c1	x	x	-4.6%	-3.8%	-0.1%	15.3%
CCOC(=O)c1c(NC(=O)CSc2nnc(Cc3ccccc3)o2)sc(C(C)=O)c1C	i	-14.3%	-4.4%	20.6µM*	-7.0%	20.6µM*
CCc1nc2c(OCC3CCCCC3)cccn2c1N(C=O)Cc1ccc(OC)cc1	u	u	u	20.6µM*	-13.5%	20.6µM*
Cc1ccc(NC(=O)Cn2ncc3c4ccccc4n(Cc4ccccc4)c3c2=O)cc1Cl	u	4.3%	10.2%	u	5.2%	u
CC1(C)Oc2ccc(C#N)cc2[C@@H](OC2=CC(=O)CC2)[C@@H]1O	x	x	x	-10.4%[92.5 µM]	x	1.6%[92.5 µM]
CCc1ccc(CNC(=O)C(CC)n2ccc3cc(S(=O)(=O)N4CCCCC4)ccc32)cc1 (stereo not given)	u	2.0%	-22.5%	u	-6.6%	23.1µM*
O=C(O)C1CC[C@@](C(=O)O)(c2ccccc2)c2ccccc21 (stereo not given in full)	x	x	x	11.2%[9.04 µM]	x	11.0%[9.04 µM]
CCCn1c(SCC(=O)N(C)CC(=O)Nc2ccc(Cl)cc2)n[nH]c1=O	i	-11.4%	-6.8%	-21.4%	-15.2%	u
Cn1c(=O)c2c(nc(N3CCOCC3)n2CCc2ccccc2)n(C)c1=O	i	x	-1.7%	-22.7%	-20.8%	-8.2%
COc1ccc(CNc2ncncc2-c2ccccc2CN(C)C)c(OC)c1	x	x	x	-22.4%	x	-22.9%
CC(O)[C@H]1CC[C@H]2[C@@H]3CC[C@H]4C[C@@H](O)CC[C@]4(C)[C@H]3/C(=N/O)C[C@]12C (stereo not given in full)	i	2.6%	-19.9%	-1.5%	-29.0%	-11.7%
Cc1ccc(S(=O)(=O)Nc2cc(C(=O)NCCN3CCCC3)ccc2N2CCCCC2)cc1	i	-21.1%	29.3%	20.6µM*	-28.5%	16.4µM*
CC(=O)NCCNc1nc(NCc2cccs2)nc2ccsc12	i	13.8%	-0.7%	-2.9%	-1.0%	u
